The record followed here is PubChem BioAssay AID1430 (University of Pittsburgh Molecular Library Screening Center, 2008).

Screen size: about 220,000 compounds; about 240 (0.11%) were called active. Only a selection was taken, and actives are over-represented in it overall. A number with no mark means an inactive call.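 How the source made its calls: active means inhibition of 50% or more in the single-dose primary screen; inactive means inhibition below 50%.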

The term inhibition denotes the drop in the measured response relative to a control, in per cent.

In the test the test system is hexokinase 1 [Trypanosoma brucei]. The experiment in a line: Trypanosoma brucei hexokinase 1 inhibitors, primary screen, biochemical, G6PDH-coupled NADH absorbance, MLSCN library (AID 1430). The conditions noted are these: recombinant TbHK1, G6PDH-coupled NADH A340; at 10 µM; active compounds read high.
As for `CC1CC(C)CN(S(=O)(=O)c2ccc(C(=O)NN3CCOCC3)cc2)C1` (stereo not given), the inhibition is -4.58%.
Consider `COC(=O)c1ccc(/C=N/OCC(=O)Nc2cc(F)ccc2F)cc1`, for which the inhibition is -4.64%.
Consider `CCOCCCNC(=O)C(NC(=O)c1ccccc1O)c1ccccc1` (stereo not given), for which the inhibition was -9.74%.
The result for `O=C(COC(=O)/C=C/c1cn(-c2ccccc2)nc1-c1cccnc1)Nc1ccc(Cl)cc1Cl` reads -3.93%; that for `COC(=O)NNC(=O)C1CCC(C)CC1` (stereo not given), -0.712%.
The result for `CCc1ccc(-c2nn(-c3ccccc3)cc2CSC(=N)N)cc1` reads 14%; that for `O=C(COC(=O)[C@H](Cc1ccccc1)NC(=O)c1cccs1)Nc1cc(F)ccc1F`, 6.99%; that for `Cc1ccc(-c2nc(SCC(=O)Nc3ccccc3OC(F)F)c3c(C)c(C(=O)O)sc3n2)cc1`, -36.7%.
To `OCCn1c(-c2ccccc2)csc1=Nc1ccccc1` belongs -11.3%.
With `O=C(Nc1cccc2c1N(C(=O)c1ccco1)CCC2)c1ccco1`, the inhibition is -6.72%.
The result for `COc1ccc(NS(=O)(=O)c2cc(NC(=O)CC(=O)c3ccc([N+](=O)[O-])cc3)ccc2C)cc1` reads -3.8%; that for `O=C(Nc1ccc(S(=O)(=O)N2CCOCC2)cc1)c1ccc2ncsc2c1`, -11%; that for `Cc1ccc(SC(C)C(=O)NCc2ccc(F)cc2)cc1` (stereo not given), 4.64%.
Turning to `Cc1nn(-c2ccccc2)c(=O)c2noc(C)c12`, the inhibition is -6.64%.
To `Cc1ccc(/C=C/C(=O)Nc2ccc([N+](=O)[O-])c(NC(=O)/C=C/c3ccc(C)o3)c2)o1` belongs -13.6%; to `O=C(CCN1C(=O)C2C3C=CC(C3)C2C1=O)Nc1ccccc1F` (stereo not given), -3.82%.
To `CCc1cccc2c3c([nH]c12)C(CC)(CC(=O)O)OCC3` (stereo not given) belongs -3.41%; to `COCCCNc1nc2c(-c3cccc(C(F)(F)F)c3)nnn2c2ccccc12`, -3.92%; to `Cc1ccccc1C(=O)NNC(=O)CN1C(=O)c2ccccc2C1=O`, 0.726%.
The result for `S=C(NCc1ccc2c(c1)OCO2)NCc1ccco1` reads -4.45%.
